uPA generation – blocks generation of uPA at the cell surface; 330,000 tested, 0.31% active; AID 540303; Potency, µM (titrated, usually from 38.3 µM), for inactives: at the top dose activity change, negative = inhibition, usual class: inhibitors; cell surface uPA generation assay, qHTS; active = well fitted inhibition curve with a large enough effect; inconclusive = small, poorly fitted or top-dose-only effect; inactive = no such curve, though single readings can be large or run the other way; tested in mouse RAW 264.7 cells; also: potency is read from the fitted curve at half-maximal effect; nearly all actives have a fitted effect of over 55% in size
IL1B secr inh – blocks inflammasome-driven IL-1 beta release; activity change, % at 57.5 µM; 360,000 tested, 4.7% active; THP-1 LPS/ATP IL-1B secretion, AlphaLISA, 16 h; hits give low values; in the data active = activity change below about -50%; inconclusive = mostly about -30% to -49%
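Secreted IL-1B measured by AlphaLISA bead assay after 16 h compound exposure of THP-1 cells; compounds (final up to 57.5 uM) added 1 h before LPS (250 ng/mL) and ATP (1.25 mM) stimulation; lower signal means less secretion.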
HT1080NT lethal – kills 2HG-producing HT-1080-NT fibrosarcoma cells. 360,000 tested, 1.6% active. Potency, µM (doses to about 46.1 µM), inactives show at the top dose activity, negative = less viability, usual class: cytotoxic. HT-1080-NT fibrosarcoma viability, CellTiter-Glo ATP luminescence, 48 h;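 also: NT is the 2HG producing partner of a matched IDH1 knockdown line; potency is read from the fitted curve at half-maximal effect; 0% = DMSO-treated cells and -100% = media-only wells without cells; nearly all actives have a fitted effect of over 55% in size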
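Viability of the 2HG-overproducing fibrosarcoma line after 48 hours of compound exposure at 37 degrees C was determined by luminescence with CellTiter-Glo, and concentration-effect curves were then fitted and categorized.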
HT1080 IDH1KD tx – HT-1080 IDH1 knockdown cell toxicity (counter line); HT-1080 IDH1 knockdown viability, ATP luminescence, 48 h; Potency, µM (series often up to 46.1 µM), inactives show at the top dose activity, negative = toxicity, most hits filed as cytotoxic; 360,000 tested, 2% active; AID 686971;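 also: potency is read from the fitted curve at half-maximal effect; 0% = DMSO wells and -100% = cell-free medium wells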
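After a 2 h attachment period, IDH1KD HT-1080 cells took pin-transferred compound for 48 h at 37 °C; ATP-based luminescence after 10 min room-temperature reagent incubation reported viability.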
DT40 TDP1 CPT – DT40-hTDP1 cell growth loss with CPT | 420,000 tested, 12% active | chicken DT40 Tdp1-/-;hTDP1 cells + 20 nM CPT, ATP luminescence, 48 h | AID 686979 | Potency, µM (doses to about 46.2 µM), for inactives: top-dose activity change, negative = growth inhibition, hits mostly inhibitors; also: potency is read from the fitted curve at half-maximal effect; nearly all actives have a fitted effect of over 55% in size
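Cell growth measured by CellTiter-Glo luminescence after a minimum 48 h, 37 C compound exposure with 20 nM CPT in Tdp1-knockout DT40 cells stably expressing hTDP1, seeded 400/well; qHTS titration format.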
TDP1 cell noCPT – qHTS for Inhibitors of human tyrosyl-DNA phosphodiesterase 1 (TDP1): qHTS in cells in absence of CPT. Potency, µM (doses to about 46.2 µM), inactives show at the highest dose activity change, negative = growth inhibition, actives largely listed as inhibitors. DT40 Tdp1-/- hTDP1 cells, no CPT, ATP luminescence, 48 h. 420,000 tested, 15% active; also: potency is read from the fitted curve at half-maximal effect; nearly all actives have a fitted effect of over 55% in size
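Camptothecin absent (DMSO only). Human TDP1-complemented DT40 knockout cells, 400 cells/well, 37 °C for minimum 48 hr; ATP measured via CellTiter-Glo, 30 min dark incubation, luminescence.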
An asterisk follows results filed as active; ? = inconclusive; · = no result shown; [ ] = dose if it differs, or a comment. An excerpt weighted towards active compounds, which were near 19% of everything screened. Unless noted, calls follow the shape of the dose curve; as a rule, active = well fitted curve in the direction sought with a large enough effect; inconclusive = small, poorly fitted or top-dose-only effect, or another doubt; inactive = no such curve, though single readings can be large; an effect the other way counts as inactive or inconclusive. Unless noted, % is scaled to controls: 0 for no effect and ±100 for the full control effect.

SMILES	uPA generation	IL1B secr inh	HT1080NT lethal	HT1080 IDH1KD tx	DT40 TDP1 CPT	TDP1 cell noCPT
CC1=NN(c2nc(N)nc(/C(C#N)=C/c3ccc([N+](=O)[O-])o3)n2)C(C)(C)C1	-10%	-16	-3%	?	0.58µM*	0.46µM*
O=C(/C=C/c1ccccc1[N+](=O)[O-])Nc1cc(S(=O)(=O)N2CCOCC2)ccc1N1CCOCC1	9%	-9	5%	0%	2%	3%
CC1=C(C(=O)OCc2ccccc2)C(c2ccc(-c3ccccc3)cc2)NC(=O)N1CCCCCC(=O)O (configuration not stated)	2%	18	-13%	-11%	?	-24%
Cc1c(C(C)NC(=O)c2cc(COc3cccc4cnccc34)on2)cnn1C (configuration not stated)	?	-7	-12%	-13%	23µM*	13µM*
CC(=O)Nc1nc2[nH]ccc2c(=O)[nH]1	·	-7	9%	5%	-6%	-10%
COc1ccccc1COn1c(=O)c(-c2ccco2)[n+]([O-])c2ccccc21	-3%	-7	5%	6%	15µM*	18µM*
Cc1ccc(C)c(NC(=O)Cn2c(=O)nc(-c3ccccc3)c3ccccc32)c1	·	·	·	·	5%	-20%
CC(OC(=O)/C=C/c1ccccc1)C(=O)Nc1cccc(C#N)c1 (configuration not stated)	-7%	32	?	-23%	16µM*	16µM*
COc1c[nH]n(-c2ccccc2)c(=O)c1=O	10%	18	-1%	-1%	-9%	5%
C=CCn1c(SCC(=O)N2CCC(C)CC2)nc2c([nH]c3ccccc32)c1=O	·	21	9%	10%	?	?
CCC1CCCCN1c1cc(C)nc2cc(-c3cccc(C)c3)nn12 (configuration not stated)	5%	-99*	?	?	?	13µM*
CCCCNc1c(-c2cccc(SC(C)CC)c2)nc2ccc(Cl)cn12 (configuration not stated)	5%	-2	0%	-13%	16µM*	15µM*
O=Nc1c(O)[nH]c2ccc(F)cc12	3%	-88*	-4%	0%	2%	-15%
CCSc1nc(-c2ccccc2F)nc2c1Cc1c(CO)cnc(C)c1O2	·	·	·	·	-14%	-25%
O=C(OCC(=O)N1CCCc2ccccc21)c1c(F)cccc1F	2%	-2	-1%	0%	13%	13%
O=C(Cn1ncc2c3ccccc3n(Cc3cccc(Cl)c3)c2c1=O)Nc1ccc(F)cc1F	·	·	·	·	29µM*	21µM*
CCOC(=O)C1=C(C)N(C)C(=S)NC1c1cc(OC)ccc1OC (configuration not stated)	-5%	-6	1%	-10%	?	21µM*
COc1cccc(CNC(=O)CSCc2cnn(-c3ccccc3)c2-n2cccc2)c1	4%	-9	7%	8%	?	?
Cn1nnnc1SCC(=O)Nc1ccc2c(c1)OCO2	6%	3	5%	3%	-12%	4%
COc1ccc(NC(=O)Nc2cccc(OC)c2)cc1	-18%	-75*	-2%	6%	-16%	-1%
O=C(O)c1ccccc1-c1ccccc1C(=O)Nc1ccc2c(c1)CCC2	-2%	13	6%	21%	10%	16%
CCCc1nc2oc3c(OC)ncnc3c2c2c1COC(C)(C)C2	-6%	-8	4%	4%	?	21µM*
CCC(Sc1nc2n[nH]c(C)c2c(=N)n1-c1ccc(C)c(Cl)c1)C(=O)N1CCOCC1 (configuration not stated)	-15%	-9	-15%	-11%	?	?
Cc1ccc(C(=O)N(Cc2ccccc2)C(C)(C)C)cc1C	-3%	-7	3%	-5%	16µM*	15µM*
O=C(NC(=S)N1CCN(c2ccc([N+](=O)[O-])cc2)CC1)c1ccc(F)cc1	-4%	16	-12%	-7%	?	26µM*
SMILES	uPA generation	IL1B secr inh	HT1080NT lethal	HT1080 IDH1KD tx	DT40 TDP1 CPT	TDP1 cell noCPT
COC(=O)c1ccccc1NC(=O)CN(c1ccc(Cl)cc1)S(=O)(=O)c1ccc(OC)cc1	·	·	·	·	21µM*	9.2µM*
O=C(COc1ccc2ccccc2c1)NNC(=O)c1cnccn1	0%	11	-9%	-6%	23µM*	23µM*
COc1ccccc1NC(=S)NCCc1c[nH]c2ccccc12	0%	0	-22%	-16%	15µM*	18µM*
COc1cc(C(=O)Nc2ccc(C)cc2)c2ccccc2n1	-16%	104	?	0.52µM*	0.82µM*	0.73µM*
COc1cc2cc(C(c3nnnn3C3CCCCC3)N(C)C3CCCCC3)c(=O)[nH]c2cc1OC (configuration not stated)	·	?	?	?	23µM*	?
CCn1cc(C(=O)N2CCCC(C(=O)c3cccc(C(F)(F)F)c3)C2)cn1 (configuration not stated)	·	29	1%	-5%	?	?
OCCN1CCN(c2ncnc3c2ncn3[C@H]2CN(Cc3ccc(-c4ccccc4)cc3)C[C@@H](CO)O2)CC1	·	-16	21µM*	?	5.2µM*	6.5µM*
CC(C)Cn1c(N)c(C(=O)COC(=O)c2ccc(O)cc2O)c(=O)n(C)c1=O	1%	21	-2%	?	?	26µM*
CCOc1ccc(-c2cn3ccccc3n2)cc1	-10%	0	?	?	?	?
NNc1nc(Nc2ccccc2)nc(Nc2ccccc2)n1	-4%	-24	-28%	?	16µM*	?
CN(Cc1nnc(-c2ccc(F)cc2)o1)c1ccccc1	-1%	6	23%	13%	-28%	-19%
O=C(OCc1nnc(-c2ccccc2)o1)c1cc(S(=O)(=O)N2CCOCC2)ccc1F	-1%	-8	-4%	0%	2%	1%
N#Cc1ccc(C23CC4(C2)[C@H](CN(CC2CCCCC2)[C@@H]4c2ccccc2)C3c2ccccc2)cc1 (some centres not stated)	17%	-13	-10%	-6%	?	16µM*
O=C(C[n+]1ccccc1Br)c1ccc(I)cc1	·	·	·	·	-5%	?

Source: PubChem BioAssay
